Compound activity from PubChem BioAssay.
Sampled rows, rich in hits. Any-hit rate of the full collection: about 1.2%.
KAT2A inh: blocks human GCN5L2 histone acetyltransferase; GCN5L2 HAT assay, ThioGlo1 CoA-SH fluorescence; AID 504327; 0.21% of 390,000 active; Q92830; Potency, µM (highest dose often 58.9 µM), for the others: top-dose activity change, negative = inhibition, most hits filed as inhibitors; also: potency is read from the fitted curve at half-maximal effect
Target sequence (Q92830 whole entry, looked up): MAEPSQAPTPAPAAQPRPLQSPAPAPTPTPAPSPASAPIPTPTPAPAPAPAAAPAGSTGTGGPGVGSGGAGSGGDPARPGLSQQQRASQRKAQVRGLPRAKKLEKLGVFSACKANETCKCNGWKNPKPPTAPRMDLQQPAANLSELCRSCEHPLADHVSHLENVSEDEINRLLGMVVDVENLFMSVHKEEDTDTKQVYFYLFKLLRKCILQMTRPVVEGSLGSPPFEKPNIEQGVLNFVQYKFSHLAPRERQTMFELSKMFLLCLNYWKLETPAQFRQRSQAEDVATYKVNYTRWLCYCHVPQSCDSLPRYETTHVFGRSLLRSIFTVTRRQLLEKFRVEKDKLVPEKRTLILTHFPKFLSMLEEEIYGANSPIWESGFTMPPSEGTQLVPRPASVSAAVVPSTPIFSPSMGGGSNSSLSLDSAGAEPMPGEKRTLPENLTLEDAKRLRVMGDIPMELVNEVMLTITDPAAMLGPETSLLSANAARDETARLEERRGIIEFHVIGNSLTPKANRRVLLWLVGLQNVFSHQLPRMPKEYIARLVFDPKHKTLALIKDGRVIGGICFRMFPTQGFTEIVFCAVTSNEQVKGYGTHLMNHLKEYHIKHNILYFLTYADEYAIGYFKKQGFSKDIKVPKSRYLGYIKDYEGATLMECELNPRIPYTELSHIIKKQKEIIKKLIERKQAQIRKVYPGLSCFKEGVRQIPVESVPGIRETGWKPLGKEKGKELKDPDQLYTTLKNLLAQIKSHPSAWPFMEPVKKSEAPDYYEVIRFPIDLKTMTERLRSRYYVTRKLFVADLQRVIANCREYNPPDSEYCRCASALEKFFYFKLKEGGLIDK
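Fluorescence readout, Ex340nm/Em540nm: ThioGlo1 (50uM final) reacts with free CoA thiol released as 20nM GCN5L2 acetylates H3(1-25) peptide (75uM) using acetyl-CoA (70uM). Compound and enzyme sat 15 min beforehand; 20 min room-temperature reaction.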
GoLoco inh red: inhibitors of human Gai1-RGS12 GoLoco interaction (red fluorophore). P63096. Gai1:RGS12 GoLoco peptide FP, rhodamine, 10 min. Potency, µM (titrated, usually from 61.6 µM), without a hit: at the top dose activity, negative = inhibition, usual class: inhibitors. 0.44% of 230,000 active; active = well fitted inhibition curve with a large enough effect, not every such curve was filed as active; inactive = no such curve, though single readings can be large or run the other way; also: potency is read from the fitted curve at half-maximal effect; nearly all actives have a fitted effect of over 30% in size
PI5P4K alpha inh: PI5P4K alpha (human) kinase inhibition; P48426; PI5P4Kalpha enzyme, ADP-Glo luminescence, 60 min; active compounds read low; max response, %; 1.2% of 330,000 active; AID 652105; active = max response of -50% or lower; inconclusive = between -30% and -50%; inactive = -30% or higher; also: value at the top dose of about 77 µM
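ADP-Glo luminescence end-point after a 60 min room-temperature kinase reaction. PI5P4Kalpha and substrate in HEPES pH 7.4 buffer with EGTA, 0.1% CHAPS and 5% DMSO; ATP at 5 microM final.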
PI4K2A block: blocks human PI4K2A kinase activity. 0.13% of 420,000 active. activity change, negative = inhibition, % at 76.9 µM. purified PI4K2A, ADP-Glo luminescence, 1 h; active compounds read low. Q9BTU6; in the data active = activity change below about -50%; inconclusive = mostly about -30% to -49%;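 also: -100% = wells without enzyme as full effect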
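PI4K2A activity was measured by ADP-Glo luminescence: enzyme (4 ug/mL stock) and phosphatidylinositol (1.2 mM stock) in Tris pH 7.5/MgCl2/EGTA/Triton X-100 buffer were reacted with ATP (300 microM stock) for one hour at ambient temperature.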
PGK inhibitor: blocks T. brucei phosphoglycerate kinase | P07378 | PGK/GAPDH coupled, Kinase-Glo luminescence, 60 min | Potency, µM (highest dose often 57.5 µM), for inactives: top-dose activity change, negative = inhibition, hits mostly inhibitors | 0.043% of 380,000 active | AID 602233; also: potency is read from the fitted curve at half-maximal effect; nearly all actives have a fitted effect of over 60% in size
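Recombinant glycosomal PGK reaction used 1,3-bisphosphoglycerate generated in-well by GAPDH (100nM final) in 100mM TEA pH 7.6, 5mM MgCl2, 0.01% Tween-20. After 60 minutes at room temperature, ATP was read by Kinase-Glo Plus luminescence end-point.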
Pin1 inhibitor: blocks the human prolyl isomerase Pin1. Potency, µM (top dose mostly 115 µM), for the others: top-dose activity, negative = inhibition, most hits filed as inhibitors. Pin1 FP peptide displacement, HiFluor488, 10 min. AID 504891. 0.009% of 390,000 active. Q13526; active = well fitted inhibition curve with a large enough effect in the polarisation, with a control signal flat, not every such curve was filed as active; inconclusive = small, poorly fitted or top-dose-only effect, or effect the other way, or a change in a side signal; inactive = no such curve, though single readings can be large or run the other way; the % refers to the polarisation; also: potency is read from the fitted curve at half-maximal effect
ADP-Glo counter: interferes with ADP-Glo detection without enzyme present; shares compounds with PI5P4K alpha inh; 1,100 tested, under 10 active; AID 743285; ADP-Glo detection counter-screen, luciferase luminescence, no enzyme; Potency, µM (titrated, usually from 76.9 µM), for the others: at the highest dose activity change, negative = inhibition, actives largely listed as inhibitors
* marks the source's active call; other numbers are inactive results; i = inactive; ? = inconclusive; . = no result given; [ ] = dose if it differs, or a comment. Unless noted, calls follow the shape of the dose curve; as a rule, active = well fitted curve in the direction sought with a large enough effect; inconclusive = small, poorly fitted or top-dose-only effect, or another doubt; inactive = no such curve, though single readings can be large; an effect the other way counts as inactive or inconclusive. Unless noted, % is scaled to controls: 0 for no effect and ±100 for the full control effect.

SMILES | KAT2A inh | GoLoco inh red | PI5P4K alpha inh | PI4K2A block | PGK inhibitor | Pin1 inhibitor | ADP-Glo counter
CCOP(=O)(c1ccc(N(C)C)cc1)C(O)c1ccc(Cl)cc1 (stereo unspecified) | -5% | 1% | . | 5 | -10% | -12% | .
COc1ccc(Cn2c(C)nc3c(c2=O)c2nc4ccccc4nc2n3Cc2ccco2)cc1 | . | . | -59* | -1 | ? | 79% | 1%
Cc1ccc(S(=O)(=O)CC(=O)Nc2nc3c(C)cccc3s2)cc1 | -16% | . | . | 4 | -10% | -4% | .
O=C(NCc1ccco1)c1cccc2c1C(=O)c1ccc(N3CCC(Cc4ccccc4)CC3)cc1S2(=O)=O | -12% | . | -12 | 4 | -2% | ? | .
COc1ccc(C(=O)N2CCCC2(C)C(=O)O)cc1C(F)(F)F (stereo unspecified) | . | . | -87* | -5 | . | . | 1%
COc1ccc(CCNC(=O)c2ccc3c(c2)NC(=O)C(C(C)C)N3)cc1OC (stereo unspecified) | -3% | . | 2 | 0 | -1% | -6% | .
Cc1cccc(N2CC(C(=O)Nc3ccc(S(=O)(=O)NCC4CCCO4)cc3)CC2=O)c1C (stereo unspecified) | -4% | . | 1 | -1 | -7% | 0% | .
Cc1cccc(N(C(=O)c2csnn2)C(C(=O)NC(C)(C)C)c2cccnc2)c1 (stereo unspecified) | 14% | -14% | 7 | 1 | 6% | -3% | .
COc1ccc(N2Cc3cccc(C(=O)N4CCN(C(=O)c5ccco5)CC4)c3C2=O)cc1 | ? | 6% | -84* | -19 | -29% | ? | -5%
O=C(CSc1nc(-c2ccccc2)cs1)NC(=O)NCc1ccco1 | -5% | 26% | . | -5 | . | 17% | .
C=CCNc1n[nH]c(=S)s1 | . | . | 0 | -1 | -3% | . | .
COc1ccc(Br)cc1C(=O)Nc1cccc(NC(=O)c2ccco2)c1 | -10% | . | 8 | -7 | i | 2% | -8%
Cc1cc(NC(=O)CCCn2cc([N+](=O)[O-])cn2)n(Cc2ccc(F)cc2)n1 | -5% | 9% | -68* | -3 | -8% | ? | -12%
CNC(=O)C(=O)Nc1c(C)cc(C)cc1C | 0% | -7% | 5 | 1 | -6% | -5% | .
Cc1ccc(NC(=O)CN(C)C(=O)COc2ccc(C(=O)c3ccc(F)cc3)cc2)cc1 | -7% | -18% | -2 | -7 | -1% | -1% | 5%
CCCNc1c(F)c(F)c2c(C)c3ccccc3nc2c1F | ? | 28µM* | -66* | -17 | -1% | ? | -14%
CS(=O)(=O)Nc1ccc(C2=NN(C(=O)c3ccco3)C(c3ccc(F)cc3)C2)cc1 (stereo unspecified) | -21% | 48% | -56* | -8 | -10% | 13% | -5%
COc1ccc(N2Cc3cccc(C(=O)N4CCOCC4)c3C2=O)cc1 | 0% | 7% | -4 | 3 | 6% | -2% | .
Cc1ccnc2nc(C(=O)OCC(=O)NC3CCCC(C)C3C)nn12 (stereo unspecified) | -5% | . | -11 | -14 | 8% | 1% | -9%
OC[C@H]1NC[C@@H](O)[C@@H](O)[C@H]1O | -3% | -3% | . | . | . | . | .
NC(=O)c1ccsc1NC(=O)COC(=O)c1ccccc1F | -3% | . | -54* | 9 | 0% | -2% | -10%
COc1ccc(S(=O)(=O)NCCC(=O)NC2CCCCC2C)cc1[N+](=O)[O-] (stereo unspecified) | -5% | . | -12 | -7 | -14% | 0% | .
Cc1cc(C)c2nc(-c3ccccn3)cc(C(=O)Nc3ccc(S(=O)(=O)Nc4onc(C)c4C)cc3)c2c1 | ? | -2% | -66* | -3 | -16% | ? | -1%
O=C(/C=C/c1ccco1)NCCc1ccccc1 | -2% | 12% | -18 | 2 | 1% | 1% | .
CC(C)(C)c1cc(/C=C(\C#N)C(N)=S)cc(C(C)(C)C)c1O | -11% | 104% | . | -2 | . | . | .
SMILES | KAT2A inh | GoLoco inh red | PI5P4K alpha inh | PI4K2A block | PGK inhibitor | Pin1 inhibitor | ADP-Glo counter
Cc1nc2scc(-c3ccccc3)c2c(=O)n1N | 4% | -10% | -5 | 8 | -1% | -1% | .
Cc1ccc(NC(=O)Nc2c(C)n(C)n(-c3ccccc3)c2=O)cc1C | -1% | 10% | ? | -1 | 4% | 1% | .
CC(C)OC(=O)c1c(NS(=O)(=O)c2ccccc2)sc2c1CCCC2 | -7% | 13% | -63* | 1 | -1% | -2% | -1%
CC(=O)Nc1cccc2ccc(O)cc12 | . | . | -62* | -3 | -2% | 3% | 2%
Cc1ccc(NC(=O)c2c3c(nc4ccccc24)CCC3)cc1S(=O)(=O)N(C)C | -24% | 17% | -52* | -6 | -2% | ? | 3%
O=C(O)CC/C(=C\c1ccc(N2CCOCC2)c([N+](=O)[O-])c1)c1nc2ccccc2s1 | -16% | 9% | 1 | -5 | -9% | -2% | .
CCOC(=O)CC1=C(C(=O)OCC)C(c2cc(OC)c(OC)cc2OC)C(C#N)=C(N)O1 (stereo unspecified) | 1% | -3% | -9 | 20 | i | -4% | .
CCOc1ccc(CNC(=O)c2ccc(NC(=O)c3nsc4ccccc34)cc2)cc1 | 0% | . | . | -1 | 10% | 10% | .
COc1ccc(C(=O)NCCSc2ccccc2)cc1OC | -1% | 13% | -87* | -19 | 8% | 0% | -12%
O=C(Nc1ccccc1F)Nc1cccc2ccc(O)cc12 | -16% | 5% | ? | -10 | -3% | 0% | .
Cc1ccc(CNC(=O)CCS(=O)(=O)c2ccc(Cl)cc2)cc1 | 2% | . | -94* | -3 | -19% | 0% | -10%
COc1c(C)cc(Br)cc1C(=O)Nc1cccc(NC(=O)c2ccco2)c1 | -8% | 3% | 20 | -3 | -1% | -1% | .
NC(Cc1ccc(C(F)(F)F)cc1)c1csc(NC(=O)Nc2ccccc2Oc2ccccc2)n1 (stereo unspecified) | . | . | -50* | 0 | . | . | -1%
CC(=O)Nc1cccc(-c2ccnc3c2CC(C(=O)Nc2ccc(F)c(Cl)c2)O3)c1 (stereo unspecified) | . | . | -3 | 0 | . | . | .
O=C(Nc1nc2ccccc2[nH]1)c1ccccc1OC(F)F | -4% | . | -1 | -9 | -10% | 0% | .
O=C(COc1ccccc1)N1CCN=C1SCc1ccccc1F | 2% | 1% | -7 | -2 | -5% | -7% | .
CC(Nc1nc2ncn(Cc3ccccc3)c2c(=O)[nH]1)C(=O)O (stereo unspecified) | -1% | 8% | -55* | -1 | -7% | 0% | -9%
CCOC(=O)C1(C)CCCCCN1C(=O)c1ccc(OC)c(C(F)(F)F)c1 (stereo unspecified) | . | . | -4 | 2 | . | . | .
